An excerpt weighted towards active compounds, which were near 12% of everything screened.
CHX counter: counter-screen hit for Shiga toxin inhibitors, cycloheximide | max response, % | actives 12% (n = 300,000) | cell reporter, cycloheximide protein synthesis inhibition counterscreen; in the data active = max response mostly above about 13%, no sharp cut-off; inactive = mostly below about 14%; also: read at 38.3 µM for the half of the compounds with a filed dose; 0% is about no effect
FMDV antiviral: foot and mouth disease virus antiviral activity. FMDV antiviral cell-based qHTS. Potency, µM (series often up to 57.9 µM), for the others: at the highest dose activity change, negative = inhibition, usual class: inhibitors. actives 1.2% (n = 410,000). AID 1159524; calls by dose curve; tested in HEK293T cells; also: read-out not given here; potency is read from the fitted curve at half-maximal effect; % is scaled to controls: 0 for no effect and ±100 for the full control effect; nearly all actives have a fitted effect of over 45% in size
Sm TGR block: S. mansoni TGR enzyme inhibition. Q962Y6. purified TGR, DTNB reduction, TNB absorbance 405 nm. Potency, µM (doses to about 114 µM), for inactives: at the highest dose activity change, negative = inhibition, most hits filed as inhibitors. actives 3% (n = 360,000). AID 485364; active = well fitted inhibition curve with a large enough effect; inconclusive = small, poorly fitted or top-dose-only effect; inactive = no such curve, though single readings can be large or run the other way; also: potency is read from the fitted curve at half-maximal effect; % is scaled to controls: 0 for no effect and ±100 for the full control effect; nearly all actives have a fitted effect of over 60% in size
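TGR 20 nM + NADPH 100 uM (dispensed conc.), cpd preinc 15 min RT; start with NADPH (500 uM addition) then DTNB (15 mM addition). Kinetic TNB absorbance, 405 nm filter. Four-parameter Hill fit across titration.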
Shiga inhibitor: inhibitors of Shiga toxin in Vero cells. AID 2315. actives 9.2% (n = 290,000). Vero cells, Shiga toxin protein synthesis inhibition reporter. inhibition, % at 38.7 µM; in the data active = inhibition mostly above about 28%, no sharp cut-off; inactive = mostly below about 43%; also: 0% is about no effect
* = called active by the depositor; i = inactive; ? = inconclusive; nt = no result shown; [ ] = dose if it differs, or a comment.

SMILES | CHX counter | FMDV antiviral | Sm TGR block | Shiga inhibitor
COCC(=O)N1CCC(Oc2ccc(C(=O)N3C[C@@H](C)O[C@@H](C)C3)cc2)CC1 | 8.5 | 20.4% | 39.8µM* | 9.5
O=C1CN(C(=O)OCc2ccccc2)c2ccccc2N1 | 26.2* | 40.2% | -3.0% | 69.3
COc1ccc(NC(=O)CC2C(=O)N(c3ccc(OC)cc3)C(=O)N2CCC2=CCCCC2)cc1 (stereo not given) | nt | -7.7% | 8.8% | nt
Cn1cc(C(=O)N/N=C/c2cc(Br)cs2)c2ccccc21 | -1.6 | nt | -8.1% | -0.5
CCCC(=O)c1cc(F)c(N2CCOCC2)cc1C | 13.1 | nt | 4.9% | 15.9
COc1ccc(Cl)cc1-c1ccc(C(=O)O)o1 | 3.9 | nt | nt | i
O=C(Nc1ccc2c(c1)OCO2)c1cn(Cc2ccc(F)cc2)nn1 | 18.1 | 38.3% | 0.2% | 41.8*
O=C(NCc1cccnc1)c1ccc([N+](=O)[O-])o1 | 31.2* | -0.9% | ? | 30.1
COc1ccc(OCc2cc(C(=O)N(C)Cc3cc(C4CC4)n[nH]3)no2)c(Cl)c1 | 40.3* | 55.8% | ? | 137.6*
Cc1oc2c(cc(NS(=O)(=O)c3ccc(F)cc3)c3ccccc32)c1C(=O)OCc1ccccc1 | nt | 22.0% | -10.1% | nt
COc1ccccc1NC(=O)C1CCN(c2cnccn2)CC1 | nt | -13.0% | 1.2% | nt
Cc1nc2ccc(NC(=O)c3cncc(Br)c3)cc2s1 | 31.7* | 46.8% | -3.7% | 101.7*
COc1ccccc1NC(=O)c1ccc2oc(=O)c(S(=O)(=O)c3ccccc3)cc2c1 | nt | 28.2µM* | -4.8% | nt
O=C1CC(SC2=NCCS2)C(=O)N1c1ccc(Br)cc1 (stereo not given) | -4.8 | 1.9% | 56.2µM* | -2.4
C=CCN=Cc1c(C)[nH]n(-c2ccccc2)c1=O | 22.1* | 30.3% | 0.7% | 93.5*
Cc1cc(C)cc(C(=O)NCc2ccc3c(c2)OCO3)c1 | -2.0 | 13.0% | -20.3% | 3.4
O=C(/C=C/c1cccc(Cl)c1)c1nc2ccccc2[nH]1 | 14.2* | ? | 7.5% | 36.0
O=C(NCc1ccccc1)C(=O)NCC(c1cccs1)S(=O)(=O)c1cccs1 (stereo not given) | nt | -15.5% | ? | nt
CC(=O)Nc1cccc(-c2csc(Nc3ncccn3)n2)c1 | 43.0* | nt | 0.9% | 91.2*
O=c1cc(-c2ccc(O)cc2)oc2ccc(O)cc12 | 54.5* | 27.3% | -15.9% | 54.1*
O=C(NN=C1CCCCCC1)c1ccncc1 | 15.8 | -11.2% | 4.0% | 2.7
Cc1ccnc(NC(c2ccsc2)c2ccc3ccc(C)nc3c2O)c1 (stereo not given) | 6.7 | -12.0% | nt | 20.7
CCOC(=O)c1ccc(NC(=O)CSc2cn(CC(=O)N3CCCC3)c3ccccc23)cc1 | nt | -11.8% | -0.2% | nt
CCN(CC)S(=O)(=O)c1cccc(C(=O)Nc2ccc3c(c2)OCO3)c1 | 34.8* | -8.1% | 0.7%[57.1 µM] | 91.2*
Cc1cccc(C(=O)Nc2cccc(C(=O)OCc3cc(=O)n4ccsc4n3)c2)c1 | nt | 14.2% | 1.5% | nt
SMILES | CHX counter | FMDV antiviral | Sm TGR block | Shiga inhibitor
O=C(CC(c1cccs1)N1Cc2ccccc2C1=O)Nc1ccccc1 (stereo not given) | nt | 25.9% | -1.5% | nt
Cc1cc2oc(C(=O)Nc3cccc(-c4nc5ccccc5o4)c3)c(C)c2cc1C | nt | -10.4% | -1.9% | nt
CNc1ccc(C(=O)Oc2cc(O/N=[N+](\[O-])N(C)C)c([N+](=O)[O-])cc2[N+](=O)[O-])cc1 | 39.5* | nt | nt | 72.8*
O=[N+]([O-])c1cc(C(F)(F)F)ccc1NCCc1c[nH]c2ccccc12 | 10.4* | ? | 2.8% | 53.8*
COc1ccc2c(c1)CC1(CN2C)C(=O)NC(=O)N(CCc2ccccc2)C1=O (stereo not given) | -1.2 | -15.6% | 39.8µM* | -10.0
CC(=O)Nc1ccc2nc3ccccc3nc2c1 | 51.8* | 60.6% | ? | 90.8*
Cc1cc(N2C(=O)C(O)=C(C(=O)c3cc4ccccc4o3)C2c2cccs2)no1 (stereo not given) | 19.3* | -4.5% | 56.2µM* | 40.4
COc1cc2[nH]c(=O)n(Cc3ccc(C(=O)N4CCN(c5cc(Cl)ccc5C)CC4)cc3)c(=O)c2cc1OC | nt | -27.1% | -19.6% | nt
COc1ccc(NC(=O)c2cn(-c3ccccc3)nc2-c2cc3ccccc3o2)cc1 | -2.3 | 4.1% | 8.1% | 19.1
Cc1ccc(NC(=O)C2COc3ccccc3O2)cc1C (stereo not given) | 25.7* | 28.5% | -1.0% | nt
Cc1c(C(=O)Nc2ccc(F)c(F)c2)oc2ccc(S(=O)(=O)N3CCC4(CC3)OCCO4)cc12 | nt | -23.4% | -7.8% | nt
Cc1ccc(-n2nnc(-c3nsc(NC(=O)c4ccc(C)c(C)c4)n3)c2C)cc1 | nt | -6.9% | 12.4% | nt
CC1(CCc2ccccc2)NC(=S)N(c2ccc(Cl)cc2)N1 (stereo not given) | 36.2* | 14.5% | 0.0% | 59.2*
CCc1ccc(CNC(=O)c2ccc(-n3c(C)cc4c3CCC(C)C4)cc2)cc1 (stereo not given) | nt | -21.5% | -19.8% | nt
C/C(CC(=O)Nc1ccc2c(c1)OCCO2)=N\NC(=O)c1ccccc1Cl | 20.5* | 31.0% | -13.5% | 75.8
Cc1cccc(NC(=O)c2ccccn2)c1C | 32.3* | 56.0% | -9.3% | 77.2*
COc1ccc(Cl)cc1NC(=O)Cc1coc2c(C)c(C)ccc12 | nt | -29.9% | 2.9% | nt
COc1ccc(/C=C/C(=O)NCCCc2ccccc2)cc1 | -0.2 | -14.4% | 4.7% | -1.9
Cc1ccc(NC(=O)CSc2nc(=O)n(Cc3ccccn3)c3c2CCC3)cc1F | nt | -24.2% | -3.4% | nt
COc1cc(C=CC(=O)c2ccccc2)cc(OC)c1OC | nt | 15.8µM* | nt | nt
O=C(O)C1Nc2ccc(Br)cc2C2C=CCC12 (stereo not given) | -1.4 | -10.6% | 0.891µM* | -9.1
Cc1ccc(C(=O)Nn2c(O)c(C=C3N=c4ccccc4=N3)sc2=S)cc1 | -1.0 | 8.8% | 1.3% | -7.0
CCN(CC)S(=O)(=O)c1cc(NC(=O)C2Cc3ccccc3C(=O)O2)ccc1C (stereo not given) | 26.5* | -12.8% | 0.2% | 56.1*
Cc1ccc2nc(N3CCN(C(=O)c4ccc(F)cc4)CC3)c(C#N)cc2c1 | -0.5 | ? | 2.4% | 3.0
Cc1cccn2c(=O)c3cc(C(=O)NC4CCS(=O)(=O)C4)sc3nc12 (stereo not given) | -7.3 | -15.3% | 0.0% | 25.0
SMILES | CHX counter | FMDV antiviral | Sm TGR block | Shiga inhibitor
Cc1cccc(C(=O)NCc2nc(-c3cccc(NC(=O)c4ccoc4C)c3)oc2C)n1 | nt | -18.8% | nt | nt
O=C(CCc1c[nH]c2ccccc12)NCCc1ccc2c(c1)OCCO2 | 16.6 | -1.2% | -0.4% | 83.8*
COc1ccc(CCNC(=O)CCCCn2c(=O)c3ccccc3n(Cc3cc(C)ccc3C)c2=O)cc1OC | nt | 1.1% | 0.0% | nt
C[C@@H]1C[C@H](O)c2cc(Cl)ccc2N1 | -2.2 | -18.3% | 39.8µM* | -12.7
CCCCC(=O)Nc1nnc(/C=C/c2ccc(OC)cc2)s1 | -1.1 | 15.8% | -2.5% | -6.2
CCOC(=O)Cn1nc(/C=C/c2ccc(C(C)C)cc2)ccc1=O | 9.7* | -20.1% | 1.3% | 33.2
Cc1ccc(S(=O)(=O)Cc2ccc(C(=O)NC3CCCCCC3)o2)cc1 | -2.4 | -15.6% | -8.3% | -8.5
CCN(CC1CCCO1)C(=O)c1cc(COc2ccc(F)cc2F)on1 (stereo not given) | 6.7 | 12.9% | -0.1% | 17.0
Cc1ccc(-c2csc(NC(=O)CSc3nc(C)cs3)n2)cc1 | 41.8* | -9.2% | -15.2% | 110.6*

From PubChem
